From PubChem
tim23-1 inh: growth inhibitors of tim23-1 mutant yeast, primary screen, luminescence, uHTS; 330,000 tested, 1.3% active; inhibition, % at 20 µM; S. cerevisiae tim23-1 growth, BacTiter-Glo luminescence, 24 h;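 active = growth inhibition of the mutant yeast at or above 50%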;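 note: temperature-sensitive mutant grown at 25 °C; plate controls were DMSO-treated mutant yeast for no effect and medium wells lacking yeast for full effect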
NALP3 yeast inh: NALP3 inflammasome inhibitors in reconstituted yeast, primary screen, luminescence, uHTS; Yeast reconstituted NLRP3/ASC/caspase-1, beta-gal luminescence, 24 h; inhibition, % at 10 µM; 330,000 tested, 0.39% active; AID 2825, 2010;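 active = inhibition of 50% or more; inactive = inhibition below 50%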;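 note: plate controls were induced DMSO wells for no effect and uninduced yeast grown without galactose for full effect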
SKKanGAS inh: S. pyogenes SKKanGAS growth inhibitors in kanamycin, primary screen, streptokinase expression inhibitor project, SKKanGAS strain, BacTiter-Glo luminescence; 6 h; AID 1662, 2009; 300,000 tested, 1.3% active; inhibition, % at 7.5 µM;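 active = mean replicate score, as percent of positive control median, at least 50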;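 note: strain carries kanamycin resistance gene driven by streptokinase promoter and grows in 40 µg/ml kanamycin; loss of luminescence reflects streptokinase promoter inhibition or plain growth inhibition; 0% = median of DMSO wells and 100% = positive control at its reference dose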
TIM10 inh: growth inhibitors of isogenic TIM10 control yeast, primary screen, counter-screen for tim10-1 yeast inhibitor project, luminescence, uHTS; S. cerevisiae TIM10 strain growth, BacTiter-Glo luminescence, 24 h; inhibition, % at 10 µM; 330,000 tested, 1.4% active;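 active = inhibition of 40% or more at the single tested concentration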;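 note: wild-type TIM10 isogenic control strain grown at permissive 25 °C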
tim10-1 inh: growth inhibitors of tim10-1 mutant yeast, primary screen, luminescence, uHTS; inhibition, % at 20 µM; 330,000 tested, 2.2% active; S. cerevisiae tim10-1 ts strain growth, BacTiter-Glo, 24 h; AID 463190, 2010;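 active = inhibition of at least 40%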;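 note: mutant grown at 25 °C; 0% = DMSO wells with yeast and 100% = wells holding no yeast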
* hit, by the source's call; . = not tested or not shown. In the library only some 4.6% were active in any assay of this set; here they are far more common.

SMILES	tim23-1 inh	NALP3 yeast inh	SKKanGAS inh	TIM10 inh	tim10-1 inh
O=C(N/N=C/c1cc(Br)cc(Br)c1O)c1cccc(S(=O)(=O)N2CCOCC2)c1	48	28	107*	-2	11
CC1COc2c(N3CCN(C)CC3)c(F)cc3c(=O)c(C(=O)O)cn1c23 (configuration not stated)	8	10	95*	-8	9
CC(=O)Nc1ccc(NC(=O)C2CCN(C(=O)NC3CCCCC3)CC2)cc1	6	4	1	12	-8
COc1ccc(/C(O)=C2/C(=O)C(=O)N(c3ccccn3)C2c2ccc(OC)cc2)cc1 (configuration not stated)	-3	-4	-5	-17	0
COCc1ccc(-c2c(-c3ccsc3)sc3ccccc23)cc1	3	4	.	-3	0
Cc1nn(-c2ccccc2)c(Cl)c1/C=N/NC(=O)CNc1n[nH]c(=O)[nH]c1=O	0	-6	-5	3	0
Cc1cc(C)c(OCC(=O)Nc2ccccc2N2CCCCC2)c(C)c1	8	26	80*	-2	10
CCOC(=O)C1=CN(Cc2cccc(F)c2)S(=O)(=O)N(C)C1CCc1ccccc1 (configuration not stated)	27	.	.	-3	21
O=C1/C(=C/c2ccccc2)CCC1C1CCCC1 (configuration not stated)	17	23	-1	12	16
CN(C(=O)CSc1nnnn1-c1ccc(O)cc1)C1CCCCC1	1	3	.	1	8
Fc1ccc2cc(-c3ccccc3)ncc2c1	40	28	.	17	14
COc1cccc(-c2cc(C(F)(F)F)nc(N3CCCCC3)n2)c1	-4	6	57*	-14	5
Nc1c(Cl)cc(C2=NCCn3c2c2ccc([N+](=O)[O-])cc2[n+]3[O-])cc1Cl	0	7	68*	1	24
CCCCOP(=O)(c1ccc(N(C)C)cc1)C(O)c1ccc(OC)cc1 (configuration not stated)	23	-7	-2	7	20
CCCN1C/C(=C/c2ccc3c(c2)OCO3)C(=O)/C(=C/c2ccc3c(c2)OCO3)C1	44	18	1	34	36
CCOc1ccc2c(c1)C(=NNC(=O)c1ccncc1)c1cc(OCC)ccc1-2	22	23	65*	30	27
Cc1occc1C(=O)NNC(=S)NC(=O)COc1ccc(Cl)cc1Cl	33	25	78*	1	11
Oc1[nH]c2ccccc2c1N=NC(=S)N1CCOCC1	17	26	77*	15	21
C=CCNC(=O)c1ccc2c(c1)S(=O)(=O)c1ccccc1C2=O	7	26	1	3	2
CN(C)S(=O)(=O)c1ccc(Cl)c(NC(=O)CNC2(C)CCS(=O)(=O)C2)c1 (configuration not stated)	-7	-2	.	-2	-9
Cc1ccc(/C=N/NC(=O)Cc2ccc(Cl)cc2)c(O)c1	8	16	101*	5	-17
O=[N+]([O-])c1ccc(Cl)cc1Sc1nc2ccccc2o1	24	-12	67*	20	13
COc1ccc(Cl)cc1C(Nc1cccnc1)c1ccc2cccnc2c1O (configuration not stated)	24	1	69*	3	26
Cc1ccc(O)c(CNc2cccc(C)n2)c1	0	45	-1	-3	-12
O=C(CC1C(=O)NCCN1Cc1cccc(F)c1)NC1CCCCC1 (configuration not stated)	12	11	-1	2	12
SMILES	tim23-1 inh	NALP3 yeast inh	SKKanGAS inh	TIM10 inh	tim10-1 inh
OC(COc1cccc2ccccc12)CN1CCN(c2ccc(Cl)cc2)CC1 (configuration not stated)	15	45	57*	17	21
CCO/N=C1\C(=O)N(c2ccccc2)c2ccccc21	37	18	-6	1	14
Brc1ccc(-c2ccc(C3Nc4cccc5cccc(c45)N3)o2)cc1	29	28	.	1	28
COc1cc(C(=O)Nc2ccc(-c3nc4cc(C)ccc4o3)c(O)c2)cc(OC)c1OC	34	16	103*	10	36
O=C1/C(=C/c2cccnc2)SC(=NCc2ccccc2)N1Cc1ccccc1	5	5	54*	23	-5
COc1cc(Br)cc(/C=N/NC(=O)Cc2ccccc2)c1O	37	1	109*	29	3
CCCCN(CCCC)c1nc(-c2ccncc2)nc2ccccc12	32	18	97*	7	-13
Cc1ccc(/C=C/C(=O)c2ccccc(=O)c2O)c(C)c1	47	-2	58*	22	37
COc1ccc(C(=O)C(C)OC(=O)CNC(=O)c2ccco2)cc1 (configuration not stated)	-5	10	.	4	-14
COc1ccc(C2CC2/C(=N/O)c2ccccc2)cc1 (configuration not stated)	15	19	-18	-11	17
CCOc1ccc2oc(C(=O)NNC(=O)c3ccccc3O)c(C)c2c1	-16	3	69*	-21	0
CCOc1ccccc1Nc1nnc(SCC(=O)N(C)C2CCS(=O)(=O)C2)s1 (configuration not stated)	10	9	.	-6	5
O=C(CCc1ccccc1)NC(=S)Nc1cccc(C(=O)O)c1	0	16	21	-4	-1
CC(C)(C)c1cc(CSC(=S)NC2CCS(=O)(=O)C2)c(Br)c(C(C)(C)C)c1 (configuration not stated)	13	33	96*	11	11
C=C(C)CNC(=S)NN=C1c2ccccc2-c2ccccc21	32	25	20	19	31
Oc1[nH]c2ccc(Br)cc2c1N=NC(=S)N1CCOCC1	15	30	89*	18	19
Cc1nnsc1C(=O)N/N=C/c1ccc2ccccc2c1O	-8	20	56*	-14	7
O=C(NNc1c2ccccc2nc2ccccc12)c1ccccc1O	-2	23	43	22	8
Cc1ccc(NS(=O)(=O)c2cc([N+](=O)[O-])ccc2NNC(=S)Nc2cccc(Cl)c2)c(C)c1	.	.	88*	.	.
CCN=C1S/C(=C\c2ccc(-c3cccc(C(=O)O)c3)o2)C(=O)N1CC	17	3	56*	6	26
Cc1nn(-c2ccc(Cl)cc2Cl)c(=O)c2ccccc12	8	37	-2	-3	20
Oc1ccc(C[C@H]2CNCCN2CC2(c3ccccc3)CC2)cc1	1	12	3	-10	-10
